Measured values from PubChem BioAssay AID1159580 (chemical genetic matrix, 2015).
Hit rate of the full screen: of about 5,500 compounds, about 2,000 (36%) were called active. Another 18% or so got no clear call; they are omitted. Cut-off read from the data, not from the text of the source: active = normalized growth mostly below about 0.91 (no sharp cut-off); inconclusive = no clear call, values can overlap the other calls; inactive = mostly above about 0.92. This is one part of the list.

Test: chemical genetic growth profiling, strain panel (AID 1159580);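 note: tested at 20 µM; growth read once vehicle control cultures reached saturation at 30 °C; 1 = growth at the plate median or of vehicle wells; lower values mean less growth of the strain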
Details: S. cerevisiae deletion strains, growth OD

Measured: normalized growth

C[C@@H]1O[C@@H](O[C@H]2C[C@@H](O)[C@]3(CO)[C@H]4[C@H](O)C[C@]5(C)[C@@H](C6=CC(=O)OC6)CC[C@]5(O)[C@@H]4CC[C@]3(O)C2)[C@H](O)[C@H](O)[C@H]1O
inactive: locus YAL040C, strain CLN3, hits give low values 0.989 | locus YCL061C, strain MRC1 (second series), hits give low values 0.996 | locus YDR150W, strain NUM1, hits give low values 1 | locus YDR363W, strain ESC2, hits give low values 0.984 | locus YER002W, strain NOP16, hits give low values 1.02 | locus YGR078C, strain PAC10, hits give low values 0.985 | locus YGR229C, strain SMI1, hits give low values 0.993 | locus YJR075W, strain HOC1, hits give low values 0.997 | locus YMR263W, strain SAP30, hits give low values 0.996 | locus YMR307W, strain GAS1, hits give low values 0.995 | locus YNL175C, strain NOP13, hits give low values 1.02 | locus YNL197C, strain WHI3, hits give low values 1.03 | locus YNL224C, strain SQS1, hits give low values 0.988 | locus YOR083W, strain WHI5 (second series), hits give low values 1
